Consider 18 compounds from PubChem BioAssay (EPA / NIEHS).

Values joined by “and” are separate entries in the source; they are usually repeats but may differ in a detail not shown here. Equal values may be shown once. Some structures have more than one record in an assay (separate samples or runs), and their calls can disagree. Active and inactive are the calls of the source. How the source made its calls: active means hit-call score of the fitted dose curve at least 0.9, where 1 is the maximum; inactive means score below 0.9.

A short description of experiment [1]: BSK_CASM3C_SRB: Viability Assessment in the BioMAP Diversity Plus: CASM3C Assay (AID 2283050).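 Further: total protein by SRB staining as cytotoxicity measure in parallel cultures; cells exposed to compound for 24 h.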 As to conditions: primary human coronary artery smooth muscle cells.
Read-out in experiment [2]: Thrombomodulin, THBD (gene 7056)
Description: BSK_CASM3C_Thrombomodulin: BioMAP Diversity Plus: CASM3C Assay for Thrombomodulin Biomarker Activity (AID 2283051).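 Further: thrombomodulin protein level measured by ELISA 24 h after dosing.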 As to conditions: primary human coronary artery smooth muscle cells; actives raise or lower the signal.

Read-out in experiment [3]: Tissue Factor, F3 (gene 2152)
Description: BSK_CASM3C_TissueFactor: BioMAP Diversity Plus: CASM3C Assay for Tissue Factor Biomarker Activity (AID 2283052).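 Further: cell surface tissue factor protein level read by ELISA.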 As to conditions: primary human coronary artery smooth muscle cells; actives raise or lower the signal.

Read-out in experiment [4]: Interferon-gamma inducible Protein 10 (IP10), CXCL10 (gene 3627)
Briefly: BSK_hDFCGF_IP10: BioMAP Diversity Plus: hDFCGF Assay for Interferon-gamma inducible Protein 10 (IP10) Biomarker Activity (AID 2283053). As to conditions: primary human foreskin fibroblasts; actives raise or lower the signal. The essentials:
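Cells: human dermal foreskin fibroblasts. Exposure: 24 h post-dosing. Detection: IP-10 ELISA, with values expressed against DMSO controls and fitted in both directions.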

Read-out in experiment [5]: Urokinase-type plasminogen activator receptor (uPAR), PLAUR (gene 5329)
Description: BSK_CASM3C_uPAR: BioMAP Diversity Plus: CASM3C Assay for Urokinase-type plasminogen activator receptor (uPAR) Biomarker Activity (AID 2283054).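 Further: cell-surface uPAR protein level quantified by ELISA.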 As to conditions: primary human coronary artery smooth muscle cells; actives raise or lower the signal.

Read-out in experiment [6]: Vascular cell adhesion molecule 1 (VCAM1), VCAM1 (gene 7412)
Description: BSK_CASM3C_VCAM1: BioMAP Diversity Plus: CASM3C Assay for Vascular cell adhesion molecule 1 (VCAM1) Biomarker Activity (AID 2283055).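 Further: VCAM-1 protein level quantified by ELISA on the cells.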 As to conditions: primary human coronary artery smooth muscle cells; actives raise or lower the signal.

Read-out in experiment [7]: Collagen III, COL3A1 (gene 1281)
Briefly: BSK_hDFCGF_CollagenIII: BioMAP Diversity Plus: hDFCGF Assay for Collagen III Biomarker Activity (AID 2283056). As to conditions: primary human foreskin fibroblasts; actives raise or lower the signal. The essentials:
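Human foreskin primary fibroblasts were exposed to test chemicals for 24 h, after which collagen III was quantified by ELISA. Activity was fitted bidirectionally against DMSO as negative control and baseline.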

Read-out in experiment [8]: Epidermal growth factor receptor (EGFR), EGFR (gene 1956)
Description: BSK_hDFCGF_EGFR: BioMAP Diversity Plus: hDFCGF Assay for Epidermal growth factor receptor (EGFR) Biomarker Activity (AID 2283057). As to conditions: primary human foreskin fibroblasts; actives raise or lower the signal. In outline: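 Dosing human primary skin fibroblasts, then measuring surface EGFR by ELISA at 24 h, gives the endpoint; gains and losses relative to DMSO were fitted in both directions.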

Read-out in experiment [9]: Interleukin-8 (IL8), CXCL8 (gene 3576)
Description: BSK_hDFCGF_IL8: BioMAP Diversity Plus: hDFCGF Assay for Interleukin-8 (IL8) Biomarker Activity (AID 2283058). As to conditions: primary human foreskin fibroblasts; actives raise or lower the signal. In outline: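 hDFCGF human dermal fibroblasts; 24 h chemical exposure; IL-8 by ELISA; bidirectional curve fit vs DMSO baseline; gain or loss of signal scored.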

Experiment [10] is described as follows: BSK_hDFCGF_Proliferation: Cell Proliferation Assessment in the BioMAP Diversity Plus: hDFCGF Assay (AID 2283059).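 Further: curves fitted for both rise and fall of signal versus DMSO baseline.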 As to conditions: primary human foreskin fibroblasts. The essentials: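 Primary human foreskin fibroblasts, sub-confluent; […]; 10% TCA fix, 0.1% SRB stain, A560 total protein. Gain/loss fitted bidirectionally vs DMSO control.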

With `FC(F)(F)C(F)(F)C(F)(F)C(F)(F)C(F)(F)C(F)(F)C(F)(F)Br`, the result in [1], in [2], in experiment [3], in experiment [4], in [5] and in experiment [6] was inactive. Besides, the outcome in experiment [7], in experiment [8], in experiment [9] and in [10] was inactive.
With `O=C(O)C(F)(OC(F)(F)C(F)(OC(F)(F)C(F)(F)C(F)(F)F)C(F)(F)F)C(F)(F)F` (stereo unspecified), the outcome in [1], in [2], in [3], in [4], in experiment [5] and in experiment [6] was inactive. Also, the outcome in experiment [7], in experiment [8], in experiment [9] and in experiment [10] was inactive.
For the compound `CS(C)(=O)=O`, the result in [1], in experiment [2], in experiment [3], in [4], in [5] and in [6] was inactive. Besides, the outcome in experiment [7], in experiment [8], in experiment [9] and in [10] was inactive.
Take `OCC(F)(F)C(F)(F)C(F)(F)C(F)F`: the outcome in [1], in experiment [2], in experiment [3], in experiment [4], in [5] and in experiment [6] was inactive. In addition, the result in experiment [7], in experiment [8], in experiment [9] and in experiment [10] was inactive.
What is called AC50 is the concentration giving half of the maximal activity seen. With `CO[Si](OC)(c1ccccc1)c1ccccc1`, the AC50 was 31.1 µM (active) in experiment [1]; 30.7 µM (active) in [3]; 29.5 µM (active) in [5]; 35.7 µM (active) in experiment [6]; 32 µM (active) in [7]; 28.1 µM (active) in experiment [10]. Besides, the outcome in experiment [2], in experiment [4], in experiment [8] and in experiment [9] was inactive.
For the compound `FC(F)(F)C(F)(F)C(F)(F)N(C(F)(F)C(F)(F)C(F)(F)F)C(F)(F)C(F)(F)C(F)(F)F`, the result in experiment [1], in experiment [2], in [3], in [4], in [5] and in [6] was inactive. Moreover, the result in experiment [7], in [8], in [9] and in [10] was inactive.
On to `FC(F)(F)C(F)(F)C(F)(F)C(F)(F)C(F)(F)C(F)(F)CC1CO1` (stereo unspecified), for which the result in experiment [1], in experiment [2], in [3], in experiment [4], in [5] and in [6] was inactive. The result in experiment [7], in [8], in [9] and in experiment [10] was inactive.
Regarding `OCC(F)(F)C(F)(F)C(F)(F)C(F)(F)C(F)(F)C(F)F`, the result in experiment [1], in [2], in [3], in experiment [4], in experiment [5] and in experiment [6] was inactive. In addition, the outcome in [7], in experiment [8], in experiment [9] and in experiment [10] was inactive.
Turning to `C=CC(F)(F)C(F)(F)C(F)(F)C(F)(F)C(F)(F)C(F)(F)C(F)(F)C(F)(F)C=C`, the outcome in [1], in experiment [2], in experiment [3], in experiment [4], in experiment [5] and in experiment [6] was inactive. For the same compound, the result in [7], in [8], in experiment [9] and in [10] was inactive.
On to `O=C(O)C(F)(F)C(F)(F)C(F)(F)F`, for which the result in [1], in experiment [2], in experiment [3], in experiment [4], in experiment [5] and in [6] was inactive. Further, the outcome in [7], in experiment [8], in experiment [9] and in experiment [10] was inactive.
For `C=C(C)C(=O)OCCC(F)(F)C(F)(F)C(F)(F)C(F)(F)C(F)(C(F)(F)F)C(F)(F)F`, the result in experiment [1], in [2], in experiment [3], in [4], in experiment [5] and in experiment [6] was inactive. For the same compound, the outcome in experiment [7], in experiment [8], in [9] and in experiment [10] was inactive.
Take `Cc1ccc(S(=O)(=O)OCC(F)(F)C(F)(F)C(F)(F)C(F)(F)C(F)(F)C(F)F)cc1`: the outcome in experiment [1], in [2], in [3], in experiment [4], in experiment [5] and in experiment [6] was inactive. Moreover, the outcome in experiment [7], in [8], in experiment [9] and in [10] was inactive.
As for `FC(F)(F)C(F)(F)C(F)(F)C(F)(F)C(F)(F)C(F)(F)CCS`, the outcome in experiment [1], in [2], in [3], in experiment [4], in [5] and in [6] was inactive. Further, the result in [7], in [8], in experiment [9] and in experiment [10] was inactive.
With `C=CC(=O)OCC(F)(F)C(F)(F)C(F)(F)C(F)(F)C(F)(F)C(F)(F)C(F)(F)F`, the result in [1], in experiment [2], in [3], in [4], in experiment [5] and in experiment [6] was inactive. Besides, the result in experiment [7], in experiment [8] and in experiment [9] was inactive. Besides, the AC50 in experiment [10] was 17.5 µM (active) and 46.3 µM (active).
`C=C(C)C(=O)OCC(F)(F)C(F)(F)C(F)(F)F`: the result in [1], in experiment [2], in experiment [3], in [4], in experiment [5] and in [6] was inactive. The outcome in [7], in experiment [8], in [9] and in [10] was inactive.
Turning to `FC(F)(F)C(F)(F)C(F)(F)C(F)(F)C(F)(F)C(F)(F)C(F)(F)I`, the outcome in experiment [1], in [2], in experiment [3], in experiment [4], in [5] and in experiment [6] was inactive. The result in [7], in experiment [8], in experiment [9] and in experiment [10] was inactive. The AC50 in experiment [10] is 2.64 µM (active).
For the compound `O=C(O)C(F)(OC(F)(F)C(F)(OC(F)(F)C(F)(OC(F)(F)C(F)(F)C(F)(F)F)C(F)(F)F)C(F)(F)F)C(F)(F)F` (stereo unspecified), the outcome in experiment [1], in experiment [2], in experiment [3], in [4], in [5] and in experiment [6] was inactive. Also, the outcome in experiment [7], in experiment [8], in [9] and in experiment [10] was inactive.
Take `Oc1ccc(Nc2ccccc2)cc1`: the outcome in experiment [1], in [4], in experiment [5], in [6], in experiment [7] and in [8] was inactive. In addition, in [9], the outcome was inactive. Further, the AC50 is 5.45 µM (active) in [2], 11 µM (active) in [3] and 26.5 µM (active) in experiment [10].
